This note sets out measurements from PubChem BioAssay (NCI).

The structures appear in SMILES notation. This is part of a sample that, as a whole, favours compounds with a hit. Of some 83,000 tested, about 20% had one in any assay.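 Note: values are percent growth. 100 is the growth of untreated cells, values between 100 and 0 indicate rising inhibition; between -100 and 0 indicates cell death.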 A number with no mark means an inactive call. The source made the active and inactive calls. Rule for the calls: active = growth percent below 10; inactive = the rest.

Test systems include K-562 leukemia; MDA-MB-231 breast; RXF 393 renal; SF-268 CNS; SF-295 CNS; SF-539 CNS; UACC-257 melanoma; M14 melanoma; HCT-15 colon; HT29 colon; SNB-75 CNS; SNB-19 CNS; PC-3 prostate; SK-MEL-5 melanoma; UACC-62 melanoma; LOX IMVI melanoma; SK-MEL-28 melanoma; SK-MEL-2 melanoma; MALME-3M melanoma; U251 CNS.
Common to all, as to test: NCI-60 one-dose screen, 48 h (100 = growth as untreated, 0 = no growth, -100 = all killed)
Common to all, as to conditions: 10 µM

Consider `COc1ccc2c(c1)C(=O)c1c-2c(OCCN(C)C)nc2cc(OC)c(OC)cc12`, for which the growth was 62% in the assay on K-562 leukemia; 72.3% with MDA-MB-231 breast; 70.4% in the assay on RXF 393 renal; 41% with SF-268 CNS; 21.5% with SF-295 CNS; 71.9% with SF-539 CNS. Moreover, the growth is 103% with UACC-257 melanoma; 88.8% with M14 melanoma; 76.8% in the assay with HCT-15 colon; 30.1% in the assay on HT29 colon; 51.7% in the assay with SNB-75 CNS; 57.1% with SNB-19 CNS. Moreover, the growth is 69.2% in the assay with PC-3 prostate; 89.7% in the assay on SK-MEL-5 melanoma; 83.1% in the assay with UACC-62 melanoma; -36.6% (active) with LOX IMVI melanoma; 112% with SK-MEL-28 melanoma; 54.3% with SK-MEL-2 melanoma.
As for `COc1ccc2c(c1)sc1nc(-c3ccccc3)c(-c3ccc(O)c(OC)c3)n12`, the growth with K-562 leukemia was 30.7%; in the assay with MDA-MB-231 breast it was 90.7%; in the assay on RXF 393 renal, 104%; in the assay on SF-268 CNS it was 88.7%; in the assay with SF-295 CNS, 81.2%; with SF-539 CNS, 86.9%. Further, the growth with UACC-257 melanoma is 83.8%; in the assay with M14 melanoma, 38.1%; in the assay with HT29 colon, 21.5%; in the assay with SNB-75 CNS, 77.6%; with SNB-19 CNS it was 80.4%; in the assay on PC-3 prostate, 82.3%. For the same molecule, the growth was 55.5% in the assay on SK-MEL-5 melanoma; 66.2% with UACC-62 melanoma; 61.5% with LOX IMVI melanoma; 73.6% with SK-MEL-28 melanoma; 49.8% with SK-MEL-2 melanoma.
In the case of `CC1CC(=O)OC(C)C1` (configuration not stated), the growth with MALME-3M melanoma was 98.7%; in the assay with MDA-MB-231 breast, 113%; in the assay with RXF 393 renal, 104%; with SF-268 CNS, 111%; in the assay with SF-295 CNS, 94.6%; in the assay on SF-539 CNS, 98.5%. Also, the growth with UACC-257 melanoma is 111%; in the assay on M14 melanoma it was 100%; in the assay with HCT-15 colon, 104%; in the assay with HT29 colon, 112%; with SNB-75 CNS, 78.9%; with SNB-19 CNS, 116%. Also, the growth in the assay with U251 CNS is 101%; in the assay with PC-3 prostate, 101%; in the assay on SK-MEL-5 melanoma, 100%; with UACC-62 melanoma it was 114%; in the assay with LOX IMVI melanoma, 102%; in the assay with SK-MEL-28 melanoma, 102%. Further, the growth in the assay with SK-MEL-2 melanoma is 90.1%.
Turning to `C[N+](C)(C)c1ncnc2nc[nH]c12`, the growth with K-562 leukemia is 73.3%; with MDA-MB-231 breast it was 111%; in the assay with SF-268 CNS, 102%; in the assay on SF-295 CNS, 87.8%; in the assay on SF-539 CNS it was 97.6%; with UACC-257 melanoma it was 91.5%. The growth with M14 melanoma was 93.8%; with HCT-15 colon, 94.2%; in the assay with HT29 colon it was 104%; with SNB-75 CNS, 70%; with SNB-19 CNS it was 94.9%; in the assay on U251 CNS, 93.9%. Further, the growth with PC-3 prostate is 115%; in the assay with SK-MEL-5 melanoma it was 85.4%; in the assay on UACC-62 melanoma, 90.4%; in the assay on LOX IMVI melanoma it was 90.4%; with SK-MEL-28 melanoma it was 108%; in the assay on SK-MEL-2 melanoma it was 75.8%.
Turning to `COc1ccc(/C=C/C(=O)Nc2ccc(-c3nc4ccc(F)cc4s3)cc2)cc1`, the growth with K-562 leukemia was 79.6%; in the assay on MDA-MB-231 breast, 97%; in the assay with RXF 393 renal it was 101%; with SF-268 CNS, 112%; in the assay on SF-295 CNS, 95.5%; with SF-539 CNS, 111%. Moreover, the growth with UACC-257 melanoma was 94.9%; in the assay on M14 melanoma, 102%; with HCT-15 colon it was 105%; in the assay on HT29 colon, 101%; in the assay on SNB-75 CNS, 102%; with U251 CNS, 95.4%. For the same molecule, the growth in the assay on PC-3 prostate is 94.6%; with SK-MEL-5 melanoma, 86.8%; in the assay on UACC-62 melanoma, 99.8%; with LOX IMVI melanoma, 94.7%; in the assay with SK-MEL-28 melanoma, 109%; with SK-MEL-2 melanoma it was 117%.
`CCCCCCCCCCCCCCCCN(C(C)c1ccccc1)S(=O)(=O)c1ccc(OC)c(N)c1` (configuration not stated): the growth in the assay with K-562 leukemia was 89.9%; in the assay on MDA-MB-231 breast it was 122%; in the assay on RXF 393 renal, 131%; in the assay with SF-268 CNS, 108%; in the assay on SF-295 CNS it was 116%; with SF-539 CNS, 116%. Also, the growth is 108% in the assay with UACC-257 melanoma; 115% in the assay on M14 melanoma; 115% in the assay with HCT-15 colon; 100% in the assay with HT29 colon; 91.5% with SNB-75 CNS; 100% in the assay with U251 CNS. The growth in the assay with PC-3 prostate was 101%; with SK-MEL-5 melanoma, 109%; in the assay on UACC-62 melanoma it was 103%; with LOX IMVI melanoma it was 91.7%; in the assay on SK-MEL-28 melanoma, 109%; in the assay with SK-MEL-2 melanoma, 120%.
`N=C1c2nc3n(c2C(=O)c2nc4n(c21)CCCC4)CCCC3`: the growth in the assay on K-562 leukemia was 81.4%; in the assay on MDA-MB-231 breast it was 82.6%; in the assay with RXF 393 renal, 94.8%; in the assay on SF-268 CNS it was 71.3%; in the assay on SF-295 CNS, -85.7% (active); in the assay on SF-539 CNS, -21.7% (active). In addition, the growth in the assay with UACC-257 melanoma was -6.6% (active); in the assay with M14 melanoma, -95.6% (active); in the assay with HCT-15 colon, 6.18% (active); with HT29 colon, -13.7% (active); in the assay with SNB-75 CNS it was -97% (active); in the assay with U251 CNS, 50.7%. For the same molecule, the growth in the assay with PC-3 prostate was 90.6%; in the assay on SK-MEL-5 melanoma, -98% (active); in the assay with UACC-62 melanoma, -85.1% (active); in the assay with LOX IMVI melanoma it was -68% (active); in the assay on SK-MEL-28 melanoma, -67.2% (active); in the assay on SK-MEL-2 melanoma, 82.7%.
For the molecule `Cc1ccc(NC(=O)CSc2nc3ccccc3c(=O)n2CCc2ccccc2)c(C(=O)O)c1`, the growth with MDA-MB-231 breast was 90.6%; in the assay with SF-268 CNS, 104%; with SF-295 CNS it was 91.8%; in the assay with SF-539 CNS it was 104%; with UACC-257 melanoma it was 98.1%; in the assay on M14 melanoma it was 97.8%. The growth in the assay on HT29 colon was 111%; with SNB-75 CNS, 84.3%; in the assay on SNB-19 CNS, 105%; in the assay with U251 CNS, 101%; in the assay with PC-3 prostate, 97.8%; in the assay on SK-MEL-5 melanoma, 105%. Also, the growth in the assay on UACC-62 melanoma was 99.9%; in the assay with LOX IMVI melanoma it was 99.6%; in the assay on SK-MEL-28 melanoma, 108%; with SK-MEL-2 melanoma, 89.8%.
